Inhibition data for 68 molecules are collected here from PubChem BioAssay AID492993 (Johns Hopkins Ion Channel Center, 2010).

Among all 4,900 compounds or so, about 200 (4.1%) were called active.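 How the source made its calls: active means thallium signal drop more than 5 SD beyond the mean of the no-compound control wells, seen in both duplicate plates; inactive means the rest.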 Only a sample is shown.

For the test, the target named is Inward rectifier potassium channel 2 (Mus musculus) (UniProt P35561). Description: off-target Kir2.1 potassium flux block – cell-based, HEK293, thallium flux, selectivity assay for KCNK9 modulator project, confirmation (AID 492993).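 On Inhibition: signal is fluorescence rise after thallium addition divided by baseline fluorescence; plate controls were assay buffer only for no effect and full block by chlorpromazine control for full effect.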 Particulars: Kir2.1 cells, FluxOR thallium flux fluorescence, at 10 µM; active compounds read high.
Sequence of Inward rectifier potassium channel 2 (Mus musculus) (P35561 whole entry, looked up): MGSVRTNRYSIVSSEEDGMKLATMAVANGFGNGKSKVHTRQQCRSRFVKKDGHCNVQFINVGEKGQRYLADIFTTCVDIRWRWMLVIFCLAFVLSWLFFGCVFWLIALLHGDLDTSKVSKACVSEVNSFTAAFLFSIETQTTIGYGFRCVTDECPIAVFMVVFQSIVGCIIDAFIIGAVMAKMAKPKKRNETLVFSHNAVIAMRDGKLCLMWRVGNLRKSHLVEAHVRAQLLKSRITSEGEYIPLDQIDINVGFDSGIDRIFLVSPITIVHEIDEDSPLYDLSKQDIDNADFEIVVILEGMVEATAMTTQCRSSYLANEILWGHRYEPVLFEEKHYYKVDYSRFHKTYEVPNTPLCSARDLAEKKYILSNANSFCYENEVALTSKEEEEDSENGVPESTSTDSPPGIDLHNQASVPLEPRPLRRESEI
For `O=C(Nc1cc(Cl)cc(Cl)c1)C(NCCCO)c1ccccc1` (stereo not drawn), the inhibition result was “inactive”.
On to `CCC1=NN(C(=O)Cc2ccc([N+](=O)[O-])cc2)C(O)(c2ccc(Br)cc2)C1` (stereo not drawn), for which the inhibition result was “inactive”.
The same measure for `Cc1ccc(C2=NN(C)c3nc4ccccc4n3C2)cc1`: “inactive”; for `O=C(Cc1ccccc1)n1nc(-c2ccccc2)nc1NCc1ccco1`: “inactive”; for `Clc1cccc(-c2nc3nc4ccccc4nc3n2Cc2ccco2)c1`: “inactive”.
The same measure for `Cc1ccnc(N2CCN(C(=O)CSc3nc4ccccc4nc3N3CCCCC3)CC2)c1`: “inactive”; for `Cc1cccc(N(C)C(=O)CN2C(=O)COc3ccc(S(=O)(=O)N4CCCCCC4)cc32)c1`: “inactive”; for `CCCCn1ccnc1C(=O)c1cccc(S(=O)(=O)N2c3ccccc3CC2C)c1` (stereo not drawn): “inactive”.
Then `CCCCCCCCCCOC(=O)Cn1c(COc2cccc(OC)c2)[n+](C)c2ccccc21`, with 70% (active); and `O=C(Nc1ccc(Oc2ccccc2)cc1)c1ccco1`, with “inactive”; and `CC(C)N(C(=O)CSc1nc(COc2ccccc2)nc2ccccc12)C(C)C`, with “inactive”.
For the molecule `O=C(Nc1nnc(SCc2ccc(Cl)cc2Cl)s1)C1COc2ccccc2O1` (stereo not drawn), the inhibition entry is “inactive”.
Then `Cn1nc(-c2ccccc2)c(CSc2cccc(Cl)c2)c1Cl`, with “inactive”; and `Cc1cccc(NC(=O)c2sc3nc4c(c(-c5ccco5)c3c2N)CCC4)c1`, with “inactive”.
Then `Clc1ccc(CSc2nnc(/C=C/c3ccccc3)o2)c(Cl)c1`, with “inactive”; and `C=CCOc1ccc(/C=N/NC(=O)C(C)Sc2ccccn2)cc1OCC` (stereo not drawn), with “inactive”.
The same measure for `COc1cccc(COc2ccc(N(C)S(=O)(=O)c3ccccc3)cc2)c1`: “inactive”.
For `Cc1ccccc1CSc1nnc(CCCCCNC(=O)OC(C)(C)C)o1`, the inhibition result was “inactive”.
Regarding `COc1cccc(CN(C)C(=O)CC23CC4CC(CC(C4)C2)C3)c1OC`, the inhibition result is “inactive”.
Then `CC1=CC(C)(C)N(C(=O)CSc2nnc(-c3ccccc3)o2)c2ccc(C)cc21`, with “inactive”; and `CCOc1ccccc1NC(=O)C1CCCN(S(=O)(=O)c2ccccc2)C1` (stereo not drawn), with “inactive”; and `CC1CCN(C(=S)c2ccc(-c3ccc(Cl)cc3Cl)o2)CC1`, with “inactive”.
The same measure for `O=C1c2ccccc2C2=Nc3ccccc3SC(c3ccccc3F)C12` (stereo not drawn): “inactive”; for `CCOc1ccc(OCc2ccc(C(=O)Nc3cccc(C)n3)o2)cc1`: “inactive”; for `Cc1ccc(CN2CCN(/N=C/c3ccco3)CC2)c(C)c1`: “inactive”.
As for `O=C(NC1Cc2ccccc2C1)c1cc(COc2cccc(C(F)(F)F)c2)on1`, the inhibition result was “inactive”.
As for `O=C(Nc1ccc2c(c1)CCC2)c1cccc(S(=O)(=O)Nc2ccccc2Cl)c1`, the inhibition result was “inactive”.
`Cc1ccc(OS(=O)(=O)c2ccc(-c3csc(C)n3)s2)c(C)c1`: the inhibition entry was “inactive”.
Then `Cc1nn(CC(=O)Nc2nc3ccccc3s2)c(C)c1[N+](=O)[O-]`, with “inactive”.
The same measure for `C[C@@]12C(=O)N(c3cccc(Br)c3)C(=O)N1[C@H](c1ccc(Cl)cc1)[C@@H]1C(=O)N(C3CCCCC3)C(=O)[C@@H]12`: “inactive”.
For `COc1ccc(-c2oc(/N=C/N3CCCC3)c(C#N)c2-c2ccc(OC)cc2)cc1`, the inhibition result was “inactive”.
The same measure for `Cc1cccc(N2CCN(C(=O)c3cccc(S(=O)(=O)N4CCc5ccccc5C4)c3)CC2C)c1` (stereo not drawn): “inactive”.
Then `COc1ccccc1C(c1nnnn1C(C)(C)C)N1CCN(Cc2ccccc2)CC1` (stereo not drawn), with “inactive”; and `CCOC(=O)C1=C(C)Nc2sc(C(=O)c3ccc(Br)cc3)c(N)c2C1c1ccc(C(=O)OC)cc1` (stereo not drawn), with “inactive”; and `O=S(=O)(Nc1cccc(Oc2ccc(Cl)cc2)n1)c1ccc(F)cc1`, with “inactive”.
Then `CCOc1ccc2[nH]c(=O)c(CN(Cc3nnnn3CCc3ccccc3)CC3CCCO3)cc2c1` (stereo not drawn), with “inactive”; and `CCCCN(CC)C(=O)C1CCCN(S(=O)(=O)c2cccc3nsnc23)C1` (stereo not drawn), with “inactive”.
`CCCC(=O)n1nc(NCc2ccc(OC)cc2)nc1NCc1ccc(OC)cc1`: the inhibition result is “inactive”.
The same measure for `Cc1cc2ccccn2c1C(=O)c1cccc(S(=O)(=O)N2CCOCC2)c1`: “inactive”.
Consider `COc1cccc(C(=O)NCCSc2ccc(Br)cc2)c1`, for which the inhibition entry is “inactive”.
The same measure for `O=C1c2ccccc2S(=O)(=O)N1CC(O)Cn1c2ccccc2c2ccccc21` (stereo not drawn): “inactive”.
Then `COc1cccc(COC(=O)C2CCN(S(=O)(=O)c3ccc(Cl)cc3)CC2)c1OC`, with “inactive”; and `CCOc1cccc(OCCCOc2cccc3cccnc23)c1`, with “inactive”.
The same measure for `O=C1/C(=C/c2ccc3c(c2)OCO3)CCC/C1=C\c1ccc2c(c1)OCO2`: “inactive”; for `CCOC(=O)C1(CCOc2ccccc2)CCN(Cc2cc(OC)c(O)cc2Cl)CC1`: “inactive”; for `O=C(Nc1ccc(S(=O)(=O)N2CCCCC2)cc1)C1CCN(C(=O)c2ccc(F)cc2)CC1`: “inactive”.
For the molecule `Cc1ccccc1N1CCN(Cc2nc(Cc3ccccc3F)no2)CC1`, the inhibition entry is “inactive”.
Then `COc1cccc(NC(=S)N(CCc2c(C)[nH]c3ccccc23)Cc2ccco2)c1`, with “inactive”; and `C=CCN(N=Nc1cccc([N+](=O)[O-])c1)c1cccc([N+](=O)[O-])c1`, with “inactive”; and `CN(c1ccccc1)S(=O)(=O)c1cccc(NC(=O)Cc2c(F)cccc2Cl)c1`, with 28.5% (active).
The same measure for `Cc1[nH][nH]c(=O)c1C(c1ccc(-c2ccc(Cl)cc2)o1)c1c(C)[nH][nH]c1=O`: 38% (active).
The same measure for `CCC1(C)Cc2c(sc3[nH]c(=S)n(Cc4ccccc4)c(=O)c23)CO1` (stereo not drawn): “inactive”.
Take `Cc1ccc(C(=O)c2c(NC(=O)c3ccncc3)sc3c2CCCC3)cc1`: the inhibition result is “inactive”.
Then `COc1ccc(C(=O)NN2C(=O)C3C(c4ccccc4)C=CC(c4ccccc4)C3C2=O)cc1` (stereo not drawn), with “inactive”; and `CCCCNC(=S)N/N=C1\CCCCc2ccccc21`, with “inactive”.
With `CCc1cccc(C)c1N(C(=O)Cn1c(CO)nc2ccccc21)C(C)COC` (stereo not drawn), the inhibition result was “inactive”.
Then `Cc1onc(-c2ccc(Cl)cc2)c1-c1ccnn1S(=O)(=O)c1ccc(Cl)cc1`, with “inactive”; and `COc1ccc2c(c1)C(c1cccs1)=NNC(c1cccnc1)=N2`, with “inactive”.
Then `CC(C)CC(COCc1ccc(Cl)cc1)N1CCN(C(=O)c2ccc(C(F)(F)F)cc2)CCC1=O` (stereo not drawn), with “inactive”; and `Cc1ccccc1CSCCNC(=O)c1ccc(N(C)S(=O)(=O)c2ccccc2)cc1`, with “inactive”; and `O=C(Cn1cc(C(=O)c2cccs2)c2ccccc21)NCc1cccs1`, with “inactive”.
Then `COc1cccc2sc(NNC(=O)c3nc4ccccc4s3)nc12`, with “inactive”.
Consider `CCOC(=O)[C@@H]1[C@H]2COc3ccc(Br)cc3[C@H]2N2C(=O)N(c3ccc(Cl)cc3)C(=O)[C@@]12C`, for which the inhibition result was “inactive”.
Then `COc1ccc(C(C)=O)cc1COc1ccc(Cl)c(C)c1`, with “inactive”.
The same measure for `CC(C)(C)NC(=O)NC(=O)CN1CCC(Cc2ccccc2)CC1`: “inactive”; for `O=C1CC(NNc2ccccc2)C(=O)N1c1cccc(Cl)c1` (stereo not drawn): “inactive”.
Then `COc1ccc(CCNC(=O)c2ccccc2OCc2ccccc2)cc1`, with 54.5% (active); and `COc1cc(NC(=S)NCCSc2ccc(C)cc2)cc(OC)c1`, with “inactive”.
